COUP-TFII inh = blocks human COUP-TFII nuclear receptor; P24468; HEK293T NGFI-A luciferase reporter, luminescence; inhibition, % at 8.6 µM; 370,000 compounds, 0.7% hits; AID 686940;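 active = inhibition above a per-plate cutoff, mean inhibition of test wells between control levels plus 3 SD, cut at about 38% in these data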;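 note: cells cotransfected with COUP-TFII expression vector driving the NGFI-A reporter; 0% = median of COUP-TF2 test wells and 100% = reporter-only cells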
Target sequence (P24468 whole entry, looked up): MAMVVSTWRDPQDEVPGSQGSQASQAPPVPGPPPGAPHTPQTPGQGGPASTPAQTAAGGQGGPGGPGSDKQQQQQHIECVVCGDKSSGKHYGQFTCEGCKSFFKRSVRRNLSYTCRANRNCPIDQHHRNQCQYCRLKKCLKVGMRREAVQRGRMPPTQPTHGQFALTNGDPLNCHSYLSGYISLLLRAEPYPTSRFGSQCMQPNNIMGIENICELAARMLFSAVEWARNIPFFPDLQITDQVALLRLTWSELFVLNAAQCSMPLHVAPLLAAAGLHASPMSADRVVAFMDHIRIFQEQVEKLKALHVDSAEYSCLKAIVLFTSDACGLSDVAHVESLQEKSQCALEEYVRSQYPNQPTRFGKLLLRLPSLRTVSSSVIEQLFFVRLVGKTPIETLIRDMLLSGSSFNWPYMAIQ
H9c2 protect = modulators protecting cardiomyocytes from myocardial damage | protection from H2O2 cell death, % at 20 µM | 360,000 compounds, 0.63% hits | H9c2 cardiomyocytes, H2O2 injury protection, ATPLite, 2 h;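 active = compounds giving at least 50% protection of heart cells from peroxide-induced death in the single-dose screen, raw or plate-pattern-corrected value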;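 note: 0% = DMSO wells with peroxide and 100% = DMSO wells without peroxide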
TAG inh = triacylglycerol accumulation inhibition. H9c2 cells, Nile Red lipid (TAG) fluorescence; cells loaded with 200 µM oleic acid. inhibition, % at 12.5 µM. 230,000 compounds, 0.66% hits. AID 651582;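 active = pattern-corrected inhibition of lipid staining of at least 50% with the nuclear-stain viability signal not falling by more than 50%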;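 note: 0% = DMSO wells and 100% = triacsin C control wells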
Jurkat NFkB inh = inhibitors of the PMA/ionomycin-induced NF-kB reporter in Jurkat cells | PMA/ionomycin-induced NF-kB luciferase reporter, luminescence | AID 435003 | 330,000 compounds, 0.53% hits | inhibition, % at 4 µM; in the data active = inhibition above about 50%
Gli-Sufu antag = blocks Gli-Sufu signaling in a luciferase reporter; Sufu-KO-LIGHT fibroblasts, Gli luciferase reporter luminescence; inhibition, % at 5 µM; 340,000 compounds, 0.74% hits; AID 588413;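 active = inhibition above about 55%, limit read from the data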;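 note: 0% = DMSO-treated cells and 100% = wells with medium but no cells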
697 NFkB inh = inhibitors of the PMA/ionomycin-induced NF-kB reporter in 697 B cells. 697 B-cell NF-kB luciferase reporter, 16 h. inhibition, % at 4 µM. 330,000 compounds, 0.33% hits; in the data active = inhibition above about 35%
697 NFkB conf = inhibitors of the PMA/ionomycin-induced NF-kB reporter in 697 B cells, retest; shares compounds with 697 NFkB inh; 697 B-cell NF-kB luciferase, 16 h; inhibition, % at 4 µM; 2,000 compounds, 35% hits; AID 449746; in the data active = inhibition mostly above about 28%, no sharp cut-off; inactive = mostly below about 22%
The depositor's hits bear a star. A selection: hits, their analogues and other compounds. The true share with any hit is near 2.6%.

For O=C(Nc1ccc2c(c1)OCO2)OC1CCC12CCCCC2 (stereo not drawn) the results were COUP-TFII inh -35.
`Clc1ccc2ccc3cccnc3c2n1` gave COUP-TFII inh -2, H9c2 protect 10, Jurkat NFkB inh -7, Gli-Sufu antag 1 and 697 NFkB inh 9.
`CCCCN(C)C(=O)CSc1nnc(-c2cccnc2)n1C1CCCCC1` gave COUP-TFII inh 16.
Cc1ccc(-c2nc(N)n(C(=O)c3ccco3)n2)cc1 was read as COUP-TFII inh 3, H9c2 protect 9, TAG inh 3, Jurkat NFkB inh -20, Gli-Sufu antag 4, 697 NFkB inh 36* and 697 NFkB conf -12.
Cc1cc(N2CCN(S(C)(=O)=O)C[C@@H]2C)ccc1N1CCN(Cc2ccccc2)[C@@H](C)C1 was read as COUP-TFII inh -6.
`CCN(CC)C(=O)CC[C@H]1CC[C@]2(CCCN(C(=O)C(C)(C)C)C2)O1` gave COUP-TFII inh -10.
For O=C([C@@H]1C[C@H]1c1ccccc1)N1CC[C@H]2[C@H](CCCN2Cc2cc(F)cc(F)c2)C1 the results were COUP-TFII inh 5.
`COc1cccc(C(=O)/C=C/Nc2ccc(NC(C)=O)cc2)c1` gave COUP-TFII inh -11, H9c2 protect -3, Jurkat NFkB inh -48, Gli-Sufu antag -60 and 697 NFkB inh -54.
`COc1ccc(CCNC(=O)Cn2c(=O)n(-c3cc(F)ccc3F)c(=O)c3sccc32)cc1OC` gave COUP-TFII inh 11, H9c2 protect 18, TAG inh -14, Jurkat NFkB inh -3, Gli-Sufu antag 0, 697 NFkB inh 43* and 697 NFkB conf 18.
For CCC(CO)Nc1cccc2c1S(=O)(=O)N(Cc1cn(Cc3ccc(F)cc3)nn1)Cc1ccccc1O2 (stereo not drawn) the results were COUP-TFII inh -15.
For S=C(c1ccc(-c2ccccc2)cc1)N1CCOCC1 the results were COUP-TFII inh 34, H9c2 protect -4, Jurkat NFkB inh 13, Gli-Sufu antag -2, 697 NFkB inh 55* and 697 NFkB conf -10.
COc1ccc(-c2ccc(N(C)C)cc2)cc1[C@H]1[C@H]2C=CC[C@@H](C)[C@@H]2C(=O)N1Cc1ccccc1 was read as COUP-TFII inh 12, H9c2 protect -13, TAG inh 13, Jurkat NFkB inh 9, Gli-Sufu antag 7, 697 NFkB inh 51* and 697 NFkB conf 36*.
CC1(C)CCCN(C(=O)c2ccc3c(c2NCCO)C(=O)c2ccccc2C3=O)C1 was read as COUP-TFII inh 12, H9c2 protect -4, Jurkat NFkB inh -23, Gli-Sufu antag 4 and 697 NFkB inh -36.
`COc1ccc(-c2nnc(SCC(=O)NN=C(C)c3cccc4ccccc34)n2-c2ccccc2)cc1` gave COUP-TFII inh 2.
CCOC(=O)c1c(C)[nH]c(C)c1C(=O)COC(=O)/C=C/c1cccc(F)c1 was read as COUP-TFII inh -4, H9c2 protect -4 and Gli-Sufu antag -4.
Screening COc1ccc(OC)c(NC(=O)c2[nH]c(C)c(C(C)=O)c2C)c1 returned COUP-TFII inh -20, H9c2 protect 9, Jurkat NFkB inh -3, Gli-Sufu antag -13, 697 NFkB inh 36* and 697 NFkB conf 33*.
For O=C(OC12CCCN(C1)/C(=C/c1ccccc1)C2)c1ccccc1 (stereo not drawn) the results were COUP-TFII inh -7.
`COC(=O)COc1cccc2c(=O)n(CC(=O)N3CCCCC3)ccc12` gave COUP-TFII inh -4, H9c2 protect 6, TAG inh 2, Jurkat NFkB inh -6, Gli-Sufu antag 0, 697 NFkB inh 43* and 697 NFkB conf 6.
`Cc1nc2nc(-c3ccc(F)cc3)cn2nc1C` gave COUP-TFII inh -40, H9c2 protect -5, Jurkat NFkB inh -61, Gli-Sufu antag -65 and 697 NFkB inh -90.
CC(C)NC(=O)N(C)C[C@H]1OCc2cn(nn2)CCCC(=O)N([C@H](C)CO)C[C@@H]1C was read as COUP-TFII inh 3.
For O=C(Nc1nc2ncccn2c1-c1ccc(F)c(F)c1)C1CC1 the results were COUP-TFII inh -19.
COc1ccc(C(C(=O)N(C)C2CCCC2)N(Cc2ccc(F)cc2)C(=O)c2cc(C)[nH]n2)cc1OC (stereo not drawn) was read as COUP-TFII inh -18.
COc1ccc(-c2ccc(OC)c([C@H]3[C@H]4C=CC[C@@H](C)[C@@H]4C(=O)N3Cc3ccccc3)c2)cc1C was read as COUP-TFII inh 0, H9c2 protect -20, TAG inh 33, Jurkat NFkB inh 18, Gli-Sufu antag 13, 697 NFkB inh 42* and 697 NFkB conf 51*.
`O=C(O[C@H]1CC[C@@]23CCCN2C(=O)CCC[C@H]3C1)N1CCCC1` gave COUP-TFII inh 12.
For S=c1[nH]nc(-c2cc(-c3ccccc3)n[nH]2)n1N=Cc1c[nH]c2ccccc12 the results were COUP-TFII inh -35.
`CC1CCc2nc(NC(=O)c3ccco3)sc2C1` (stereo not drawn) gave COUP-TFII inh 36, H9c2 protect -20, TAG inh -4, Jurkat NFkB inh -46, Gli-Sufu antag -47, 697 NFkB inh -264 and 697 NFkB conf -292.
Screening C[C@H]1[C@@H](OC(=O)NCc2ccc(Cl)c(Cl)c2)CC[C@@]23CCCN2C(=O)CCC[C@@H]13 returned COUP-TFII inh 8.
`NNC(=O)c1cccc(COc2ccc3c(c2)CCC3)c1` gave COUP-TFII inh -48, H9c2 protect -7, TAG inh 11, Jurkat NFkB inh 9, Gli-Sufu antag -109, 697 NFkB inh 56* and 697 NFkB conf -30.
Screening O=C(NCCc1c[nH]c2ccccc12)OCc1cn(Cc2cccc(C(F)(F)F)c2)nn1 returned COUP-TFII inh 24.
For CC(C)(C)OC(=O)n1ccc2ccc(-c3ccc4cc[nH]c4c3)cc21 the results were COUP-TFII inh -30.

Assay outcomes: PubChem BioAssay, several laboratories
